{"source": "the supplement of paper PMC11732987", "about": "“Enantioselective OTUD7B fragment discovery through chemoproteomics screening and high-throughput optimisation” (Communications Chemistry, 2025)", "assay_in_all_cases": "log2 ratio of Biotin-Ahx-Ub-VS probe labelling (fragment/DMSO); higher = less target engagement (more negative = stronger competition), active = hit call of the paper (q ≤ 0.05, log2 ratio ≤ -1)", "details_in_all_cases": "compound concentration: 200 uM; treatment time: 3 h", "key": {"ALG13": {"target": "T1, ALG13 (UniProt Q9NP73)", "T1 sequence (whole entry)": "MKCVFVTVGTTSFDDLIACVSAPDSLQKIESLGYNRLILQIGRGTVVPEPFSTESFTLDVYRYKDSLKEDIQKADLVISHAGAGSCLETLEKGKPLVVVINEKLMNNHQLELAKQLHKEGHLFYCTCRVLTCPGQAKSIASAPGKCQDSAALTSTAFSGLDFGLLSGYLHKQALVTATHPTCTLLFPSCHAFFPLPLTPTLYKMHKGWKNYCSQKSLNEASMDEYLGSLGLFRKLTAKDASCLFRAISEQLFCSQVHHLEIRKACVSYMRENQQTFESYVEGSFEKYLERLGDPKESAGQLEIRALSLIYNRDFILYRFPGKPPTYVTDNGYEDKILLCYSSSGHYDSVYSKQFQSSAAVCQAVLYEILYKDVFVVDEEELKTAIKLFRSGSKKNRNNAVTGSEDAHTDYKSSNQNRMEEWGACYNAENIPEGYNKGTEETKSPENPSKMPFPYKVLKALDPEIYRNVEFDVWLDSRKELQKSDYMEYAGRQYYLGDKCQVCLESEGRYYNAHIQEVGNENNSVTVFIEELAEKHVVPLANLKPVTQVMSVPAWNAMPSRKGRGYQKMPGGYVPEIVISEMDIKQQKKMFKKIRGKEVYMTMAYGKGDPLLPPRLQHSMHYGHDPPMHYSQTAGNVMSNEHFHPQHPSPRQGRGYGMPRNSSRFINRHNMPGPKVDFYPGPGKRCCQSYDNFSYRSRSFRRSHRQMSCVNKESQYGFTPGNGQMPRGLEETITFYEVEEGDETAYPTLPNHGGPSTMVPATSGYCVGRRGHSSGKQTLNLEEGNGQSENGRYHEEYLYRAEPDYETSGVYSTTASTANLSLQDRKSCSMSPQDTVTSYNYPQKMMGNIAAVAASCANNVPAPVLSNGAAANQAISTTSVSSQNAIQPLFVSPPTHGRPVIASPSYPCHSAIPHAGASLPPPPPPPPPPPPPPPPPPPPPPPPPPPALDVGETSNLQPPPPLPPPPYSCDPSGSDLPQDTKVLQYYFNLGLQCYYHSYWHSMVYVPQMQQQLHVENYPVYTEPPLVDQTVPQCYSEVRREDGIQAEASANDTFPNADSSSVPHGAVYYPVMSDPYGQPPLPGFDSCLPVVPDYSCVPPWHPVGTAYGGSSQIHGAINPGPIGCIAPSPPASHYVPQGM", "how_it_was_run": "(§1)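 HEK293T lysate (495 µg per sample, in Tris/CHAPS/IGEPAL buffer with protease inhibitors) was treated in triplicate with fragment at 200 µM or with DMSO for 3 h. It was then treated with Biotin-Ahx-Ub-VS (0.5 µM final) for 1 h. Labelled DUBs were NeutrAvidin-enriched, digested with LysC and trypsin, and run by diaPASEF LC-MS/MS. Spectronaut label-free quantities were global-median-normalised. Values are average log2 ratios fragment/DMSO by unpaired t-test, using proteins with ≥2 unique peptides.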"}, "ATXN3": {"target": "ATXN3 (UniProt P54252)", "sequence (P54252 whole entry)": "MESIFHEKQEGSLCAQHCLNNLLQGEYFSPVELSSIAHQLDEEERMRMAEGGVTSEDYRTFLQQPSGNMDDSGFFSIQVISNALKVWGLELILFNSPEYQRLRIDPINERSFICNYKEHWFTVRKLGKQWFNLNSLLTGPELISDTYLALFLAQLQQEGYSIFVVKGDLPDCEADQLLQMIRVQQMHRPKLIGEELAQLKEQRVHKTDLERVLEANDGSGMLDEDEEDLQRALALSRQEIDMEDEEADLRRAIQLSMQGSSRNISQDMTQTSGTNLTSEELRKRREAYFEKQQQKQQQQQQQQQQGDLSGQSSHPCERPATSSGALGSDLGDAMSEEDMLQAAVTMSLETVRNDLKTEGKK", "how_it_was_run": "as §1"}, "BAP1": {"target": "T2, BAP1 (UniProt Q92560)", "T2 sequence (whole entry)": "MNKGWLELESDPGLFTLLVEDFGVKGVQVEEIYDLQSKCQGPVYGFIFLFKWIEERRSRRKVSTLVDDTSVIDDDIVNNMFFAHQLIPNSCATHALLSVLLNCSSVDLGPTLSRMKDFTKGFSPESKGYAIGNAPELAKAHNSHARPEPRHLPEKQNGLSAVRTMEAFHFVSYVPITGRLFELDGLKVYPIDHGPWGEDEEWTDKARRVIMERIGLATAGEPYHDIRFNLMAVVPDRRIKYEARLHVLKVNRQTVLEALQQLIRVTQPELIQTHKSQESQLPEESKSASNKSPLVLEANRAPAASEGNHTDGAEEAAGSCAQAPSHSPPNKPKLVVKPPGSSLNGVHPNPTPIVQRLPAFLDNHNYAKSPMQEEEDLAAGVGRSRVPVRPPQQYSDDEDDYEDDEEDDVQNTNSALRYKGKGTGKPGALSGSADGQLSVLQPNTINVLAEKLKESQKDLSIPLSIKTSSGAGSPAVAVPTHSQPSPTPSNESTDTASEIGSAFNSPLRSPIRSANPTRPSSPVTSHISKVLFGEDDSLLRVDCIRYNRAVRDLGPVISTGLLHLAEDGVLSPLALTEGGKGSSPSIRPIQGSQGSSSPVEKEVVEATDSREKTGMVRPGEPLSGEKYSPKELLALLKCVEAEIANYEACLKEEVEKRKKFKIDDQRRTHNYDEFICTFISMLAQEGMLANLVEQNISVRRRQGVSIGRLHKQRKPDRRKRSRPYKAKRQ", "how_it_was_run": "as §1"}, "EIF3F": {"target": "EIF3F (UniProt O00303)", "sequence (O00303 whole entry)": "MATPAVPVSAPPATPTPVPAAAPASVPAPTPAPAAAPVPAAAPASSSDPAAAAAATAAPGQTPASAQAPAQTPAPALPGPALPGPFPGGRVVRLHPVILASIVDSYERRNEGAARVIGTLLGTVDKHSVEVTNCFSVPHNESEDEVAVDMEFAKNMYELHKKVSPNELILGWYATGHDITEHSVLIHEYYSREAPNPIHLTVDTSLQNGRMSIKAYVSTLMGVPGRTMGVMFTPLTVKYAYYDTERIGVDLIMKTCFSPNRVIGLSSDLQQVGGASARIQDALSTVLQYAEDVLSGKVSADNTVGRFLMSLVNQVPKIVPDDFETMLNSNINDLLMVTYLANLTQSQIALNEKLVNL", "how_it_was_run": "as §1"}, "EIF3H": {"target": "EIF3H (UniProt O15372)", "sequence (O15372 whole entry)": "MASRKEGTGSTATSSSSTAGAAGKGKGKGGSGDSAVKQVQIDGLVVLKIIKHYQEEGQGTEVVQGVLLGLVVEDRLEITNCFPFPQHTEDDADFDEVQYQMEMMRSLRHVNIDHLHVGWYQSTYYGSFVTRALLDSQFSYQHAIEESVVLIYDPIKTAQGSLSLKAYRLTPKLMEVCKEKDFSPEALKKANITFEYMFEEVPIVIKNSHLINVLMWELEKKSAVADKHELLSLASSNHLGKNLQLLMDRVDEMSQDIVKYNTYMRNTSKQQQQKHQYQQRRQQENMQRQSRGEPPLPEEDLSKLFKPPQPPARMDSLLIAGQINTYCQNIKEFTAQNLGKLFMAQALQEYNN", "how_it_was_run": "as §1"}, "FAM105A": {"target": "T3, FAM105A (UniProt Q9NUU6)", "T3 sequence (whole entry)": "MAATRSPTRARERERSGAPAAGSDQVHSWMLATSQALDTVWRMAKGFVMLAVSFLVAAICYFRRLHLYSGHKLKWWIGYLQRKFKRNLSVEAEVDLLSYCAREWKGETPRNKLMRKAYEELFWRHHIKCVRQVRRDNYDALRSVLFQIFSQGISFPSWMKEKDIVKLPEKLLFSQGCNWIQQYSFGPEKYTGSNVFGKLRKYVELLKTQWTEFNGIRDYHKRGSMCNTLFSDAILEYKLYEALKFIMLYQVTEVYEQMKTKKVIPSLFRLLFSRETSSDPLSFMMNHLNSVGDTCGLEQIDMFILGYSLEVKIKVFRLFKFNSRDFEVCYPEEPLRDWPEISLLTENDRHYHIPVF", "how_it_was_run": "as §1"}, "OTUB1": {"target": "OTUB1 (UniProt Q96FW1)", "sequence (Q96FW1 whole entry)": "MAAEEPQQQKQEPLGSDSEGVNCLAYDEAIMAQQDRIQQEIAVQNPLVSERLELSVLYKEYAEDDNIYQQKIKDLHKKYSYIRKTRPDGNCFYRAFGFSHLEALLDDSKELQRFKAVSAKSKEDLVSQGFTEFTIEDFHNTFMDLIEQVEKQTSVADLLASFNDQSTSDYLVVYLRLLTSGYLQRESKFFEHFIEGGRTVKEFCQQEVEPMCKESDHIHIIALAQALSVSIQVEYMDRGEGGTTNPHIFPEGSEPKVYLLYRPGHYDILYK", "how_it_was_run": "as §1"}, "OTUD4": {"target": "T4, OTUD4 (UniProt Q01804)", "T4 sequence (whole entry)": "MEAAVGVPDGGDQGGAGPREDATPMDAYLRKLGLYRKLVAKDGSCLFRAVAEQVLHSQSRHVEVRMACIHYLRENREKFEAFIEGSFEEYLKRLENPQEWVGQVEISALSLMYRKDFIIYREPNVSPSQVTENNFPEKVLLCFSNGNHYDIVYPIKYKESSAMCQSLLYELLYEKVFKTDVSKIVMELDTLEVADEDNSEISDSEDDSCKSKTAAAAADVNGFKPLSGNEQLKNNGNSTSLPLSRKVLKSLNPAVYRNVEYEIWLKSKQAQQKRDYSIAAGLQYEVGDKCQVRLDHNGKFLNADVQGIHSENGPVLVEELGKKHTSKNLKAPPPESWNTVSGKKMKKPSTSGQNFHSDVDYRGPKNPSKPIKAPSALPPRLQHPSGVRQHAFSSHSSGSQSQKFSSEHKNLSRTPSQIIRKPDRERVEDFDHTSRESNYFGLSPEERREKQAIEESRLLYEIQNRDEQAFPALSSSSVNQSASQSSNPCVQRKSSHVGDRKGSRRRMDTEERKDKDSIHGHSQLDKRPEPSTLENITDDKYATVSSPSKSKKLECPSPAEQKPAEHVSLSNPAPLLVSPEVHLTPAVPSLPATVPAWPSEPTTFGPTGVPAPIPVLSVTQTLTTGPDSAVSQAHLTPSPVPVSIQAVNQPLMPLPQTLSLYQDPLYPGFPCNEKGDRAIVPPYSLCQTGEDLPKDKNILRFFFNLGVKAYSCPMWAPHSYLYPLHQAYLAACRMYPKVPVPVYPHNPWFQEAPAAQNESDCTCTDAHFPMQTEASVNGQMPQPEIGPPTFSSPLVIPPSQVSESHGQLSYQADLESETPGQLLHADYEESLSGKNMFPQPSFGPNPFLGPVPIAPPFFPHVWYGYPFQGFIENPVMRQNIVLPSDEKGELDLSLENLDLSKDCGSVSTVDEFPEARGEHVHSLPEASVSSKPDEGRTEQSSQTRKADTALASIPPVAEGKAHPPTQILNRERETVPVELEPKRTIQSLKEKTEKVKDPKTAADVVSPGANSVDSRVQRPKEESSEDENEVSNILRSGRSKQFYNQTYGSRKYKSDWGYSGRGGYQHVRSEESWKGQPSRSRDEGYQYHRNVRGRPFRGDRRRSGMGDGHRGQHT", "how_it_was_run": "as §1"}, "OTUD5": {"target": "T5, OTUD5 (UniProt Q96G74)", "T5 sequence (whole entry)": "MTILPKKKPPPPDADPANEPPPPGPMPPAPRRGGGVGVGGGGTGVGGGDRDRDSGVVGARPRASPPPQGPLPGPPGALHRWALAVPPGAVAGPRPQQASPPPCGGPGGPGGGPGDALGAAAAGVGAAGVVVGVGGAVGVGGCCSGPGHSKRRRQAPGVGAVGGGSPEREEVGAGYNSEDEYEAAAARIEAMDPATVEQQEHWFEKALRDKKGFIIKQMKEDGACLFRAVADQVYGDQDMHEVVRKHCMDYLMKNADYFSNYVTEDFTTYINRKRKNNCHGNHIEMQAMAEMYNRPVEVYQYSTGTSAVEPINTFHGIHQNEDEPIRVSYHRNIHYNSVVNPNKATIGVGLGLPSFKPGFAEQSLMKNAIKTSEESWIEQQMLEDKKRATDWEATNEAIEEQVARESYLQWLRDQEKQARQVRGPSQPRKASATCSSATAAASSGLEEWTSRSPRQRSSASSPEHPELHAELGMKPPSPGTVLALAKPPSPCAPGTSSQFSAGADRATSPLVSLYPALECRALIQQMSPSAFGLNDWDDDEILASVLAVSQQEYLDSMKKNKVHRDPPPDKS", "how_it_was_run": "as §1"}}, "note": "A number with no mark means an inactive call."}
{"compound": "O=C(CCl)Nc1cc(Cl)ccc1-n1cncn1", "values": [{"measurement": "log2 ratio of Biotin-Ahx-Ub-VS probe labelling", "setting": "ALG13", "value": 0.0898}, {"measurement": "log2 ratio of Biotin-Ahx-Ub-VS probe labelling", "setting": "ATXN3", "value": -0.881}, {"measurement": "log2 ratio of Biotin-Ahx-Ub-VS probe labelling", "setting": "BAP1", "value": "-3 (active)"}, {"measurement": "log2 ratio of Biotin-Ahx-Ub-VS probe labelling", "setting": "EIF3F", "value": -0.457}, {"measurement": "log2 ratio of Biotin-Ahx-Ub-VS probe labelling", "setting": "EIF3H", "value": 0.376}, {"measurement": "log2 ratio of Biotin-Ahx-Ub-VS probe labelling", "setting": "FAM105A", "value": 0.14}, {"measurement": "log2 ratio of Biotin-Ahx-Ub-VS probe labelling", "setting": "OTUB1", "value": -0.487}, {"measurement": "log2 ratio of Biotin-Ahx-Ub-VS probe labelling", "setting": "OTUD4", "value": -0.779}, {"measurement": "log2 ratio of Biotin-Ahx-Ub-VS probe labelling", "setting": "OTUD5", "value": "-1.05 (active)"}]}
